The values below come from PubChem BioAssay (EPA / NIEHS).

Calls of active or inactive are those of the source. Rule for the calls: active = hit-call score of the fitted dose curve at least 0.9, where 1 is the maximum; inactive = score below 0.9.

Read-out in this experiment: CYP4A11 (gene 1579)
The experiment can be described thus: LTEA_HepaRG_CYP4A11: Life Technologies and Expression Analysis (LTEA) Assay for CYP4A11 using HepaRG (AID 2283486). As to conditions: mRNA level, 48 h; actives raise or lower the signal. Here is the method: LTEA_HepaRG is a cell based, multiplexed-readout assay that uses HepaRG, a human liver cell line, with measurements taken at 48 hours after chemical dosing on a 96-well plate.LTEA_HepaRG_CYP4A11 is one of 102 assay component(s) measured in the LTEA HepaRG cell culture assay. It is a marker of NR mediated metabolism.Data from the assay component LTEA_HepaRG_CYP4A11 was analyzed into 1 endpoint. This assay endpoint, LTEA_HepaRG_CYP4A11, was analyzed with bidirectional fitting relative to DMSO as the negative control and baseline of activity. Using a type of inducible reporter, measures of mRNA induction for gain or loss-of-signal activity can be used to understand regulation of transcription factor activity. To generalize the intended target to other relatable targets, this assay endpoint is annotated to the cyp intended target family, where the subfamily is xenobiotic metabolism.
A total of 1060 chemcials from the ToxCast library were tested in eight-point concentration-response experiments. Cell culture and cytotoxicity assays were conducted at Thermo Fisher Scientific's Custom Services facility (Madison, WI). A single lot of human HepaRG cells (Thermo Fisher Scientific, Frederick, MD) was used for the cell culture experiments. 96-well format collagen type I coated plates of human HepaRG cells were prepared using established methods. Briefly, cryopreserved HepaRG cells were thawed, plated at a density of approximately 100,000 cells/well in HepaRG Thaw, Plate, and General Purpose media (HPRG770, Thermo Fisher Scientific), and incubated for 48 hours. 0.5% DMSO was selected as vehicle control to balance the requisite need of DMSO in HepaRG cultures to maintain differentiation (for example, baseline metabolism, proportions of hepatocytes vs. cholangiocytes), while enabling further hepatic receptor pathway activation (for example, PXR and CAR) in response to chemical exposure. 48 hours after plating, the culture medium was replaced with HepaRG Serum-Free Incudtion Media. Cells were exposed to each test chemical in duplicate and maintained in CO2 incubators for another 48 hours. Chemical plates were thawed to room temperature and 200x concentrations of treatment groups were prepared. 8-point conentration-reponse curves were made with the highest exposure at 100 uM, followed by half-log dilutions, all in 0.5% DMSO. Each test plate contained variouse controls, induction positive controls (1mM phenobarbital), cytotoxicity positive controls ([…] aflatoxin B1), vehicle controls (0.5% DMSO), and total lysis controls (0.5% DMSO). Cell morphology images were taken using an Essen IncuCyte FLR automated microscope, with six 96-well plates imaged in about 24 minutes. Images were captured and exported and JPEG files. Spent culture media was transfered to black-well plates for the LDH assay, and remaining media was sorted at -80 C for later use. Cells were treated with RLT buffer and frozen until shipped for gene expression analysis. Total RNA was isolated from the cell suspension in 75 uL of Buffer RLT (Qiagen, Germantown, MD 20874) by Quintiles/Expression Analysis (Durham, NC) using a custom isolation procedure. Total RNA from each plate well was transferred to a preamplification plate. Fluidigm's 96.96 Dynamic ArrayTM (Fluidigm, Amsterdam, the Netherlands) technology was used for gene expression analyses by quantitative reverse transcription polymerase chain reaction (qRT-PCR, performed by Quintiles/Expression Analysis, Durham, NC)89. Standard TaqManTM Assays (Applied Biosystems/ThermoFisher Scientific, Foster City, CA) were used to assess the expression of 93 genes selected based on their selectivity and sensitivity to important hepatic receptors known to be modulated by environmental chemicals; importance in human hepatocyte functionality; and hepatotoxicity. […]
In the case of `O=S(=O)(O)C(F)(F)C(F)(F)C(F)(F)C(F)(F)C(F)(F)C(F)(F)F`, the AC50 (commonly the midpoint of the concentration-response curve, whichever way the signal moves) is 22.8 µM (active). For the molecule `Clc1ccc(Cl)cc1`, the molecule was classed as inactive.

Take `C1CC2OC2CC1C1CO1` (stereo not given): the molecule was classed as inactive. Take `Cc1ccccc1O`: the call was inactive. In the case of `CCCN(CCC)N=O`, the result was inactive. As to `CCSC(=O)N(CC)C1CCCCC1`, the molecule was classed as inactive. Regarding `COc1ccc(O)c(C(C)(C)C)c1`, the call was inactive.

On to `CCC(C)(c1ccc(O)cc1)c1ccc(O)cc1`, for which the call was inactive. With `O=NN(c1ccccc1)c1ccccc1`, the AC50 is 50 µM (active). For the molecule `CN(C)c1nc(=O)n(C2CCCCC2)c(=O)n1C`, the molecule was called inactive. Take `ClC1=C(Cl)[C@]2(Cl)[C@@H]3[C@@H](Cl)[C@H]4O[C@H]4[C@@H]3C1(Cl)C2(Cl)Cl`: the AC50 is 31.1 µM (active). For `Cc1ccc(O)c(C)c1`, the call was inactive. Turning to `Oc1ccc(C(c2ccc(O)cc2)(C(F)(F)F)C(F)(F)F)cc1`, the AC50 is 76.6 µM (active).

In the case of `CCNc1nc(NC(C)C)nc(SC)n1`, the AC50 is 50 µM (active). As for `c1ccc(-c2ccccc2)cc1`, the call was inactive.

Take `CCCCCCOC(=O)c1ccccc1C(=O)OCCCCCC`: the AC50 was 74.7 µM (active). Regarding `CCC(C)c1cc([N+](=O)[O-])cc([N+](=O)[O-])c1O` (stereo not given), the AC50 is 2.78 µM (active). For `O=C(N[C@H]1CN2CCC1CC2)c1cc2ccoc2cn1`, the call was inactive.

`Cc1cccc([N+](=O)[O-])c1`: the molecule was called inactive.

With `Nn1cnnc1`, the molecule was classed as inactive. Still for that read-out and setting: then `CC(c1ccc(O)cc1)(c1ccc(O)cc1)c1ccc(O)cc1`, with “inactive”. Consider `Cc1cc(O)ccc1Cl`, for which the molecule was called inactive. With `Cc1cccc(C)c1N`, the call was inactive.

As for `ClC1=C(Cl)[C@]2(Cl)[C@@H]3[C@H]4C[C@H]([C@@H]5O[C@H]45)[C@@H]3[C@@]1(Cl)C2(Cl)Cl`, the AC50 was 24.6 µM (active). As for `O=C(O)C(F)(F)C(F)(F)C(F)(F)C(F)(F)C(F)(F)F`, the AC50 is 50 µM (active). As for `Clc1ccc(C(Cl)(Cl)Cl)cc1`, the call was inactive.

As for `CC(C)C(=O)OCC(C)(C)C(OC(=O)C(C)C)C(C)C` (stereo not given), the outcome was inactive.

For `Cc1ccccc1[N+](=O)[O-]`, the molecule was classed as inactive. For `Cc1cc2c3c(c1)C(c1ccccc1)=N[C@@H](NC(=O)c1ccncc1)C(=O)N3CC2`, the AC50 was 40.4 µM (active). As to `CCC(C)(CC)c1cc(NC(=O)c2c(OC)cccc2OC)on1`, the AC50 is 26.2 µM (active).

In the case of `CCOC(=O)C(O)(c1ccc(Cl)cc1)c1ccc(Cl)cc1`, the AC50 is 20.4 µM (active). Take `C[C@]12CCC(=O)C=C1CC[C@@H]1[C@@H]2CC[C@]2(C)C(=O)CC[C@@H]12`: the AC50 is 85.7 µM (active). For `CCOCCOC(C)=O`, the molecule was called inactive.

Take `O=C(O)C(F)(F)C(F)(F)C(F)(F)C(F)(F)C(F)(F)C(F)(F)C(F)(F)C(F)(F)C(F)(F)F`: the AC50 is 81.5 µM (active).

For `CCCCCCCCCC[N+](C)(C)CCCCCCCCCC`, the AC50 is 26.3 µM (active).

Regarding `C[C@]12CCC(=O)C=C1CC[C@@H]1[C@@H]2CC[C@@]2(C)[C@H]1CC[C@]2(C)O`, the AC50 is 73.6 µM (active).

As for `CC1=C2C[C@H]3[C@@H](CC=C4C[C@@H](O)CC[C@@]43C)[C@@H]2CC[C@]12O[C@@H]1C[C@H](C)CN[C@H]1[C@H]2C`, the molecule was called inactive. As for `CCOP(=S)(OCC)SCSC(C)(C)C`, the outcome was inactive. Consider `CC#Cc1cc(C)nc(Nc2ccccc2)n1`, for which the AC50 is 1.1 µM (active). For the molecule `NS(=O)(=O)C(F)(F)C(F)(F)C(F)(F)C(F)(F)C(F)(F)C(F)(F)C(F)(F)C(F)(F)F`, the AC50 is 12.6 µM (active).
